Our source for the mean cell size values is the supplement of paper PMC4709259.

Structures are written as SMILES. Structures can show the parent of a compound that is named as a salt. ± gives the standard deviation.

This assay has as its system Jurkat. The assay is described as follows: mean cell size (FSC-A) relative to DMSO control (fraction of control); higher = larger cells. Conditions: 48 h. The procedure, abridged:
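Jurkat cells seeded at 600 cells/µl were incubated 1 h, then exposed for 48h to the Enzo Screen-Well FDA Approved Drug Library v2.0 at 25µM in 0.9% (v/v) final DMSO. Drugs that cut counts below 20% of controls were diluted 10-fold and retested, down to 25nM. Cell count and mean cell size (forward scatter area) were read on an Accuri C6 flow cytometer, relative to solvent-only controls. Plates held 6-12 controls; values are means of 3 biological replicates.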
In the case of `CC1=Nc2ccc(Cl)cc2S(=O)(=O)N1` [Diazoxide] (concentration: 25 µM), the mean cell size turned out to be 1.01 ± 0.064.

Turning to `CC(C)C(=O)Nc1ccc([N+](=O)[O-])c(C(F)(F)F)c1` [Flutamide] (concentration: 25 µM), the mean cell size was found to be 0.918 ± 0.033.

As to `CN[C@@H]1[C@H](O[C@H]2[C@H](O[C@H]3[C@H](O)[C@@H](O)[C@H](N=C(N)N)[C@@H](O)[C@@H]3N=C(N)N)O[C@@H](C)[C@]2(O)C=O)O[C@@H](CO)[C@H](O)[C@H]1O` [Streptomycin Sulfate] (concentration: 25 µM), the mean cell size stood at 0.996 ± 0.028.

As for `CC(=O)[C@@]1(O)CC[C@H]2[C@@H]3C[C@H](C)C4=CC(=O)C=C[C@]4(C)[C@@]3(F)[C@@H](O)C[C@@]21C` [Fluorometholone] (concentration: 25 µM), the mean cell size stood at 0.914 ± 0.06.

Regarding `C#C[C@]1(O)CC[C@H]2[C@@H]3CCC4=CC(=O)CC[C@@H]4[C@H]3CC[C@@]21CC` [Levonorgestrel] (concentration: 25 µM), the mean cell size came out at 0.941 ± 0.032.

`CC1=C(C(=O)O)N2C(=O)[C@@H](NC(=O)[C@H](N)c3ccccc3)[C@H]2SC1` [Cephalexin Monohydrate] (concentration: 25 µM) had a mean cell size of 0.9873 ± 0.0068.

On to `COc1c(N2CCNC(C)C2)c(F)cc2c(=O)c(C(=O)O)cn(C3CC3)c12` (stereo not drawn) [Gatifloxacin] (concentration: 25 µM), for which the mean cell size is 0.956 ± 0.024.

Take `CO[C@H]1/C=C/O[C@@]2(C)Oc3c(C)c(O)c4c(O)c(c(/C=N/N5CCN(C)CC5)c(O)c4c3C2=O)NC(=O)/C(C)=C\C=C\[C@H](C)[C@H](O)[C@@H](C)[C@@H](O)[C@@H](C)[C@H](OC(C)=O)[C@@H]1C` [Rifampin (Rifampicin)] (concentration: 25 µM): the mean cell size was found to be 0.964 ± 0.0034.
